PubChem BioAssay (EPA / NIEHS)
Where “and” joins values, the source holds several entries; their conditions need not be identical. Equal entries are not always repeated. Calls of active or inactive are those of the source. How the source made its calls: active means hit-call score of the fitted dose curve at least 0.9, where 1 is the maximum; inactive means score below 0.9.

Key:
Conditions in all cases: mRNA level, 48 h; actives raise or lower the signal
[1] = read-out: Bcl-2 (BAX) gene, BAX (gene 581); experiment: LTEA_HepaRG_BAX: Life Technologies and Expression Analysis (LTEA) Assay for Bcl-2 (BAX) gene using HepaRG (AID 2283470)
Outline: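 qRT-PCR read-out of BAX mRNA, normalized to three housekeeping genes, after 48 h chemical exposure of human HepaRG cells in serum-free induction medium; eight-point half-log series, top 100 uM, 0.5% DMSO vehicle; bidirectional fit versus DMSO.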

[2] = read-out: adenosine kinase (ADK) gene, ADK (gene 132); experiment: LTEA_HepaRG_ADK: Life Technologies and Expression Analysis (LTEA) Assay for adenosine kinase (ADK) gene using HepaRG (AID 2283471)
Outline: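 HepaRG (human liver), 48 h chemical exposure, 8-pt half-log series, top 100 uM, 0.5% DMSO vehicle. Readout: ADK mRNA by qRT-PCR vs housekeeping genes; bidirectional curve fit relative to DMSO baseline.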

[3] = read-out: Alpha-fetoprotein (AFP) gene, AFP (gene 174); experiment: LTEA_HepaRG_AFP: Life Technologies and Expression Analysis (LTEA) Assay for Alpha-fetoprotein (AFP) gene using HepaRG (AID 2283472);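 on AC50: AFP transcript by TaqMan qRT-PCR normalized to ACTB GAPDH and POLR2A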
Outline: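 qRT-PCR (Fluidigm TaqMan) readout of AFP transcript, normalized to three housekeeping genes, fitted bidirectionally against 0.5% DMSO baseline. HepaRG cells received chemicals for 48 h in serum-free induction medium, top concentration 100 uM, half-log steps.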

[4] = read-out: BCL2L11 (gene 10018); experiment: LTEA_HepaRG_BCL2L11: Life Technologies and Expression Analysis (LTEA) Assay for Bcl-2 (BCL2L11) gene using HepaRG (AID 2283473)
Outline: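 Cells were plated, cultured 48 h, switched to serum-free induction medium, then dosed in duplicate for 48 h at eight half-log concentrations up to 100 uM. Lysates underwent RNA isolation and TaqMan qRT-PCR; gain or loss versus DMSO was fitted.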

[5] = read-out: Apolipoprotein A-V (APOA5) gene, APOA5 (gene 116519); experiment: LTEA_HepaRG_APOA5: Life Technologies and Expression Analysis (LTEA) Assay for Apolipoprotein A-V (APOA5) gene using HepaRG (AID 2283474)
Outline: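 Human liver HepaRG cells are treated 48 h with test chemicals (100 uM top, half-log dilutions, 0.5% DMSO). APOA5 mRNA induction or loss is measured by qRT-PCR relative to vehicle.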

[6] = read-out: Apoptosis regulator Bcl-2 (Homo sapiens) (UniProt P10415); experiment: LTEA_HepaRG_BCL2: Life Technologies and Expression Analysis (LTEA) Assay for Bcl-2 gene using HepaRG (AID 2283475);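 further: BCL2 transcript by TaqMan qRT-PCR normalised to ACTB GAPDH and POLR2A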
Outline: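 qRT-PCR read-out (Fluidigm TaqMan) of BCL2 transcript, normalised to three housekeeping genes, after 48 h chemical exposure of HepaRG cells; 8-point half-log series, top 100 uM, 0.5% DMSO vehicle. Gain or loss of signal fitted relative to DMSO baseline.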

[7] = read-out: Bcl-2 (BID) gene, BID (gene 637); experiment: LTEA_HepaRG_BID: Life Technologies and Expression Analysis (LTEA) Assay for Bcl-2 (BID) gene using HepaRG (AID 2283476)
Outline: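 HepaRG, 48 h exposure, 8-pt half-log series, top 100 uM, 0.5% DMSO vehicle, duplicates. Readout: BID mRNA by TaqMan qRT-PCR; housekeeping-normalized; bidirectional curve fit vs DMSO baseline.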

[8] = read-out: Caspase-3 (Homo sapiens) (UniProt P42574); experiment: LTEA_HepaRG_CASP3: Life Technologies and Expression Analysis (LTEA) Assay for cysteine-aspartic acid protease (CASP3) using HepaRG (AID 2283477)
Outline: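 In HepaRG liver cells dosed for 48 h at up to 100 uM (eight-point, duplicate), CASP3 expression changes are scored by qRT-PCR. Activity is fitted in both directions with 0.5% DMSO as baseline.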

[9] = read-out: Cytochrome P450 (CYP24A1), CYP24A1 (gene 1591); experiment: LTEA_HepaRG_CYP24A1: Life Technologies and Expression Analysis (LTEA) Assay for Cytochrome P450 (CYP24A1) using HepaRG (AID 2283478)
Outline: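 Human liver HepaRG cultures receive each chemical for 48 h across an eight-point half-log series topping at 100 uM in 0.5% DMSO. Induction or suppression of CYP24A1 mRNA is scored relative to vehicle after housekeeping-gene normalization.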

[10] = read-out: Cytochrome P450 (CYP1A2), CYP1A2 (gene 1544); experiment: LTEA_HepaRG_CYP1A2: Life Technologies and Expression Analysis (LTEA) Assay for Cytochrome P450 (CYP1A2) using HepaRG (AID 2283479);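 on AC50: TaqMan qRT-PCR transcript level normalized to ACTB GAPDH and POLR2A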
Outline: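 Assesses CYP1A2 mRNA in human HepaRG liver cells after 48 h chemical exposure at up to 100 uM. Values come from qRT-PCR with bidirectional curve fitting relative to DMSO.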

Sequence of Apoptosis regulator Bcl-2 (Homo sapiens) (P10415 whole entry, looked up): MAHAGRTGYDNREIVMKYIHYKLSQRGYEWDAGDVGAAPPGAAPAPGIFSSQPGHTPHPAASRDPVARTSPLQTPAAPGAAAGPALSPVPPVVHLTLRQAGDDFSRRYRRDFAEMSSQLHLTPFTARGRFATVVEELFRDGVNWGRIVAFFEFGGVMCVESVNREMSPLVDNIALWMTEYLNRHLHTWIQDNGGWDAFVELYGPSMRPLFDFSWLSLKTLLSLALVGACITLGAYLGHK
Sequence of Caspase-3 (Homo sapiens) (P42574 whole entry, looked up): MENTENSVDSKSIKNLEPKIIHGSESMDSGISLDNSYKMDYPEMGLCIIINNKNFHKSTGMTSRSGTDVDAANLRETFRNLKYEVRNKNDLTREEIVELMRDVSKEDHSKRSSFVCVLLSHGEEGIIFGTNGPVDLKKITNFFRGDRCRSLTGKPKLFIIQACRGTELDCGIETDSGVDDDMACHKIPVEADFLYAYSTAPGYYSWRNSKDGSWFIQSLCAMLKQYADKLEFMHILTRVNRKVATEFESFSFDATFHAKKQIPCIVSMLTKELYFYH

Row | SMILES | outcome [1] | AC50 [2] | AC50 [3] | AC50 [4] | outcome [5] | outcome [6] | outcome [7] | AC50 [8] | outcome [9] | AC50 [10] | outcome [2] | outcome [4] | outcome [8] | outcome [10] | outcome [3] | AC50 [1] | AC50 [6]
1 | O=[N+]([O-])/N=C1\NCCN1Cc1ccc(Cl)nc1 | inactive | 35.2 µM (active) | 31.7 µM (active) | 23.3 µM (active) | inactive | inactive | inactive | 26.7 µM (active) | inactive | 23.6 µM (active) | – | – | – | – | – | – | –
2 | C#CCN1C(=O)COc2cc(F)c(N3C(=O)C4=C(CCCC4)C3=O)cc21 | inactive | – | 40.4 µM (active) | – | – | inactive | inactive | – | inactive | – | inactive | inactive | inactive | inactive | – | – | –
3 | O=C(O)COc1ccc(Cl)cc1Cl | inactive | – | – | – | – | inactive | inactive | – | inactive | 50 µM (active) | inactive | inactive | inactive | – | inactive | – | –
4 | OCCOc1ccccc1 | inactive | – | – | – | – | inactive | inactive | – | inactive | – | inactive | inactive | inactive | inactive | inactive | – | –
5 | O=C(NC(=O)c1c(F)cccc1F)Nc1ccc(OC(F)(F)C(F)OC(F)(F)F)c(Cl)c1 (configuration not stated) | inactive | – | – | – | – | inactive | inactive | – | inactive | 12.3 µM (active) | inactive | inactive | inactive | – | inactive | – | –
6 | CCC(C)(C)C(=O)OC1=C(c2ccc(Cl)cc2Cl)C(=O)OC12CCCCC2 | inactive | – | – | – | – | inactive | inactive | – | inactive | 50 µM (active) | inactive | inactive | inactive | – | inactive | – | –
7 | CNC(=O)Oc1cccc(N=CN(C)C)c1 | inactive | – | – | – | – | inactive | inactive | – | inactive | – | inactive | inactive | inactive | inactive | inactive | – | –
8 | C[C@H]1[C@H](c2ccc(Cl)cc2)SC(=O)N1C(=O)NC1CCCCC1 | – | – | 36.7 µM (active) | 67.2 µM (active) | – | – | inactive | – | inactive | 83.9 µM (active) | inactive | – | inactive | – | – | 77.2 µM (active) | 76 µM (active)
9 | COc1nn(CSP(=S)(OC)OC)c(=O)s1 | inactive | – | – | – | – | inactive | inactive | – | inactive | 12.1 µM (active) | inactive | inactive | inactive | – | inactive | – | –
10 | O=[N+]([O-])c1c(Cl)c(Cl)c(Cl)c(Cl)c1Cl | inactive | – | – | – | – | inactive | inactive | – | inactive | 36.7 µM (active) | inactive | inactive | inactive | – | inactive | – | –
11 | O=C1c2ccccc2C(=O)N1SC(Cl)(Cl)Cl | inactive | – | – | – | – | inactive | inactive | – | inactive | – | inactive | inactive | inactive | inactive | inactive | – | –
12 | O=C(Nc1ccccc1)Nc1cnns1 | inactive | – | 76.2 µM (active) | – | – | inactive | inactive | – | inactive | 68 µM (active) | inactive | inactive | inactive | – | – | – | –
13 | CCN(CC)C(=O)SCc1ccc(Cl)cc1 | inactive | – | – | – | – | inactive | inactive | – | inactive | – | inactive | inactive | inactive | inactive | inactive | – | –
14 | CN1CSC(=S)N(C)C1 | inactive | – | – | – | – | inactive | inactive | – | inactive | 34.7 µM (active) | inactive | inactive | inactive | – | inactive | – | –
15 | CCOC1Oc2ccc(OS(C)(=O)=O)cc2C1(C)C (configuration not stated) | inactive | – | 72.3 µM (active) | – | – | – | inactive | – | inactive | 73.3 µM (active) | inactive | inactive | inactive | – | – | – | 82.1 µM (active)
16 | COP(=S)(OC)Oc1ccc([N+](=O)[O-])cc1 | inactive | – | – | – | – | inactive | inactive | – | inactive | 32.8 µM (active) | inactive | inactive | inactive | – | inactive | – | –
17 | N#CN | inactive | – | – | – | – | inactive | inactive | – | inactive | – | inactive | inactive | inactive | inactive | inactive | – | –
18 | CC1(C)C(C=C(Cl)Cl)C1C(=O)OC(C#N)c1ccc(F)c(Oc2ccccc2)c1 (configuration not stated) | inactive | – | – | – | – | inactive | inactive | – | inactive | 20.2 µM (active) | inactive | inactive | inactive | – | inactive | – | –
19 | CC[C@H](C)[C@H]1O[C@]2(C=C[C@@H]1C)C[C@@H]1C[C@@H](C/C=C(\C)[C@@H](O[C@H]3C[C@H](OC)[C@@H](O[C@H]4C[C@H](OC)[C@@H](O)[C@H](C)O4)[C@H](C)O3)[C@@H](C)/C=C/C=C3\CO[C@@H]4[C@H](O)C(C)=C[C@@H](C(=O)O1)[C@]34O)O2 (tested in a mixture with another compound) | – | – | – | 10.7 µM (active) | – | – | inactive | – | inactive | 10.9 µM (active) | inactive | – | inactive | – | inactive | 7.73 µM (active) | 9.08 µM (active)
20 | CCOCN(C(=O)CCl)c1c(C)cccc1CC | inactive | – | 93.3 µM (active) | 67.5 µM (active) | – | inactive | inactive | – | inactive | – | inactive | – | inactive | inactive | – | – | –
21 | CC(C)(C)C(O)C(Oc1ccc(Cl)cc1)n1cncn1 (configuration not stated) | inactive | – | 4.76 µM (active) and 9.92 µM (active) and 50 µM (active) | – | – | inactive | inactive | – | inactive | 22.2 µM (active) and 36.8 µM (active) and 32.8 µM (active) | inactive | inactive | inactive | – | – | – | –
22 | COP(=S)(OC)Oc1ccc(SC)c(C)c1 | inactive | – | 10.3 µM (active) | – | – | inactive | inactive | – | inactive | 35 µM (active) | inactive | inactive | inactive | – | – | – | –
23 | CCCN(CCOc1c(Cl)cc(Cl)cc1Cl)C(=O)n1ccnc1 | – | – | 22.5 µM (active) | 12.7 µM (active) | – | – | inactive | – | inactive | 3.86 µM (active) | inactive | – | inactive | – | – | 50 µM (active) | 28.9 µM (active)
24 | COP(=O)(OC)OC=C(Cl)Cl | inactive | – | – | – | – | inactive | inactive | – | inactive | – | inactive | inactive | inactive | inactive | inactive | – | –
